The supplement of paper PMC10037445
Over roughly 2,900 compounds, “NF-kB SEAP reporter activity, fold change vs agonist alone” has its median near 0.99; the highest 2% begin near 2.6. The entries come from a sample that favours the highest values as a whole.

Tests used:
RAW-Dual [1] = assay: NF-kB SEAP reporter activity, fold change vs agonist alone; higher = enhanced NF-kB activity
Procedure, shortened: (§1)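 Reporter activity is given as fold change relative to agonist-alone wells. To measure it, 50 nL of library stock was pin-tooled onto RAW-Dual macrophages (50,000 cells/well, DMEM, 384-well plates), a PRR agonist followed 1 h later, and cells stayed at 37 °C, 5% CO2. Twenty hours on, supernatant was assayed for IRF (QuantiLuc luminescence) and NF-κB (QuantiBlue, 620 nm absorbance), and wells under 70% of agonist-control IncuCyte confluency in both mask sets were marked cytotoxic.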

RAW-Dual [2] = assay: NF-kB SEAP reporter activity, fold change vs agonist alone; cytotoxicity flag (confluency mask): not cytotoxic; higher = enhanced NF-kB activity
Procedure, shortened: as §1

RAW-Dual [3] = assay: NF-kB SEAP reporter activity, fold change vs agonist alone; cytotoxicity flag (confluency mask): cytotoxic (confluency <70% of control); higher = enhanced NF-kB activity
Procedure, shortened: as §1

[4] = library stock concentration (final ~1000-fold dilution): 10 mM, cytotoxicity flag (confluency mask): not cytotoxic, agonist: Imiquimod (TLR7) […]
[5] = library stock concentration (final ~1000-fold dilution): 10 mM, cytotoxicity flag (confluency mask): not cytotoxic, agonist: MPLA (TLR4) […]
[6] = agonist: ODN 1826 (TLR9) 0.5 ug/mL
[7] = agonist: Pam2CSK4 (TLR2/6) 0.1 ug/mL
[8] = agonist: Pam3CSK4 (TLR2/1) 0.1 ug/mL
[9] = library stock concentration (final ~1000-fold dilution): 10 mM, cytotoxicity flag (confluency mask): cytotoxic (confluency <70% of control), agonist: Imiquimod (TLR7) […]
[10] = library stock concentration (final ~1000-fold dilution): 10 mM, cytotoxicity flag (confluency mask): cytotoxic (confluency <70% of control), agonist: MPLA (TLR4) […]

Compound: COCCOc1nc(N)c2[nH]c(=O)n(Cc3ccc(C(=O)O)cc3)c2n1
- NF-kB SEAP reporter activity (RAW-Dual [1]; [4]): 1.8
- NF-kB SEAP reporter activity (RAW-Dual [1]; [5]): 2.54

Compound: COCCOc1nc(N)c2[nH]c(=O)n(Cc3ccc(C(=O)O)cc3)c2n1 (library stock concentration (final ~1000-fold dilution): 10 mM)
- NF-kB SEAP reporter activity (RAW-Dual [2]; agonist: LPS (TLR4) 0.1 ug/mL): 7.55
- NF-kB SEAP reporter activity (RAW-Dual [2]; [6]): 2.13
- NF-kB SEAP reporter activity (RAW-Dual [2]; [7]): 1.46
- NF-kB SEAP reporter activity (RAW-Dual [2]; [8]): 2.77

Compound: CCCCOc1nc(N)c2c(n1)N(Cc1cccc(CN3CCCC3)c1)CC(=O)N2
- NF-kB SEAP reporter activity (RAW-Dual [1]; library stock concentration (final ~1000-fold dilution): 1 mM, cytotoxicity flag (confluency mask): not cytotoxic, agonist: Imiquimod (TLR7) […]): 1.26
- NF-kB SEAP reporter activity (RAW-Dual [1]; library stock concentration (final ~1000-fold dilution): 1 mM, cytotoxicity flag (confluency mask): not cytotoxic, agonist: MPLA (TLR4) […]): 1.91

Compound: Cc1cn(C2CC(O)C(CO)O2)c(=O)[nH]c1=O (configuration not stated) (library stock concentration (final ~1000-fold dilution): 10 mM)
- NF-kB SEAP reporter activity (RAW-Dual [2]; agonist: LPS (TLR4) 0.1 ug/mL): 1.16
- NF-kB SEAP reporter activity (RAW-Dual [2]; [6]): 1.03
- NF-kB SEAP reporter activity (RAW-Dual [2]; [7]): 1.12
- NF-kB SEAP reporter activity (RAW-Dual [2]; [8]): 1.11

Compound: Cc1cn(C2CC(O)C(CO)O2)c(=O)[nH]c1=O (configuration not stated)
- NF-kB SEAP reporter activity (RAW-Dual [1]; [4]): 0.952
- NF-kB SEAP reporter activity (RAW-Dual [1]; [5]): 1.03

Compound: COCCOc1ccc2c(c1)ncn2-c1ccc2cccc(N3CCC(N)CC3)c2n1 (library stock concentration (final ~1000-fold dilution): 10 mM)
- NF-kB SEAP reporter activity (RAW-Dual [3]; agonist: LPS (TLR4) 0.1 ug/mL): 0.593
- NF-kB SEAP reporter activity (RAW-Dual [3]; [6]): 0.758
- NF-kB SEAP reporter activity (RAW-Dual [3]; [7]): 0.862
- NF-kB SEAP reporter activity (RAW-Dual [3]; [8]): 1.32

Compound: CC1(COc2ccc3c(c2)ncn3-c2ccc3cccc(N4CCC(N)CC4)c3n2)COC1
- NF-kB SEAP reporter activity (RAW-Dual [1]; [9]): 2.9
- NF-kB SEAP reporter activity (RAW-Dual [1]; [10]): 1.43

Compound: CC1(COc2ccc3c(c2)ncn3-c2ccc3cccc(N4CCC(N)CC4)c3n2)COC1 (library stock concentration (final ~1000-fold dilution): 10 mM)
- NF-kB SEAP reporter activity (RAW-Dual [3]; agonist: LPS (TLR4) 0.1 ug/mL): 0.769
- NF-kB SEAP reporter activity (RAW-Dual [3]; [6]): 1.59
- NF-kB SEAP reporter activity (RAW-Dual [3]; [7]): 1.81
- NF-kB SEAP reporter activity (RAW-Dual [3]; [8]): 1.6

Compound: COCCOc1ccc2c(c1)ncn2-c1ccc2cccc(N3CCC(N)CC3)c2n1
- NF-kB SEAP reporter activity (RAW-Dual [1]; [9]): 2.77
- NF-kB SEAP reporter activity (RAW-Dual [1]; [10]): 0.871

Compound: OCc1ccccc1OC1OC(CO)C(O)C(O)C1O (configuration not stated)
- NF-kB SEAP reporter activity (RAW-Dual [1]; [4]): 0.917
- NF-kB SEAP reporter activity (RAW-Dual [1]; [5]): 1.04

Compound: OCc1ccccc1OC1OC(CO)C(O)C(O)C1O (configuration not stated) (library stock concentration (final ~1000-fold dilution): 10 mM)
- NF-kB SEAP reporter activity (RAW-Dual [2]; agonist: LPS (TLR4) 0.1 ug/mL): 0.986
- NF-kB SEAP reporter activity (RAW-Dual [2]; [6]): 1.08
- NF-kB SEAP reporter activity (RAW-Dual [2]; [7]): 1.11
- NF-kB SEAP reporter activity (RAW-Dual [2]; [8]): 1.19

Compound: COc1cccc(-c2c(C)n(Cc3c(F)cccc3C(F)(F)F)c(=O)n(CC(NCCCC(=O)O)c3ccccc3)c2=O)c1F (configuration not stated) (library stock concentration (final ~1000-fold dilution): 10 mM)
- NF-kB SEAP reporter activity (RAW-Dual [2]; agonist: LPS (TLR4) 0.1 ug/mL): 1.32
- NF-kB SEAP reporter activity (RAW-Dual [2]; [6]): 1.06
- NF-kB SEAP reporter activity (RAW-Dual [2]; [7]): 0.866
- NF-kB SEAP reporter activity (RAW-Dual [2]; [8]): 0.768

Compound: COc1cccc(-c2c(C)n(Cc3c(F)cccc3C(F)(F)F)c(=O)n(CC(NCCCC(=O)O)c3ccccc3)c2=O)c1F (configuration not stated)
- NF-kB SEAP reporter activity (RAW-Dual [1]; [5]): 1.03

Compound: C=CC1(C)CC(OC(=O)CSCCN(CC)CC)C2(C)C(C)CCC3(CCC(=O)C32)C(C)C1O (configuration not stated) (library stock concentration (final ~1000-fold dilution): 10 mM)
- NF-kB SEAP reporter activity (RAW-Dual [2]; agonist: LPS (TLR4) 0.1 ug/mL): 1.56
- NF-kB SEAP reporter activity (RAW-Dual [2]; [6]): 0.725
- NF-kB SEAP reporter activity (RAW-Dual [2]; [7]): 1.11
- NF-kB SEAP reporter activity (RAW-Dual [2]; [8]): 0.934

Compound: C=CC1(C)CC(OC(=O)CSCCN(CC)CC)C2(C)C(C)CCC3(CCC(=O)C32)C(C)C1O (configuration not stated)
- NF-kB SEAP reporter activity (RAW-Dual [1]; [5]): 1.12

Compound: Nc1cccc2c1C(=O)N(C1CCC(=O)NC1=O)C2=O (configuration not stated)
- NF-kB SEAP reporter activity (RAW-Dual [1]; [4]): 1.6
- NF-kB SEAP reporter activity (RAW-Dual [1]; [5]): 1.07

Compound: Nc1cccc2c1C(=O)N(C1CCC(=O)NC1=O)C2=O (configuration not stated) (library stock concentration (final ~1000-fold dilution): 10 mM)
- NF-kB SEAP reporter activity (RAW-Dual [2]; agonist: LPS (TLR4) 0.1 ug/mL): 1.16
- NF-kB SEAP reporter activity (RAW-Dual [2]; [6]): 1.17
- NF-kB SEAP reporter activity (RAW-Dual [2]; [7]): 1.08
- NF-kB SEAP reporter activity (RAW-Dual [2]; [8]): 1.35

Compound: Cc1sc2c(c1C)C(c1ccc(Cl)cc1)=NC(CC(=O)NCCCCNC(=O)COc1cccc3c1C(=O)N(C1CCC(=O)NC1=O)C3=O)c1nnc(C)n1-2 (configuration not stated) (library stock concentration (final ~1000-fold dilution): 10 mM)
- NF-kB SEAP reporter activity (RAW-Dual [3]; agonist: LPS (TLR4) 0.1 ug/mL): 7.56
- NF-kB SEAP reporter activity (RAW-Dual [3]; [6]): 3.05
- NF-kB SEAP reporter activity (RAW-Dual [3]; [7]): 1.99
- NF-kB SEAP reporter activity (RAW-Dual [3]; [8]): 3.03

Compound: Cc1sc2c(c1C)C(c1ccc(Cl)cc1)=N[C@@H](CC(=O)NCCCCCCCCNC(=O)COc1cccc3c1C(=O)N(C1CCC(=O)NC1=O)C3=O)c1nnc(C)n1-2 (some centres not stated) (library stock concentration (final ~1000-fold dilution): 10 mM)
- NF-kB SEAP reporter activity (RAW-Dual [3]; agonist: LPS (TLR4) 0.1 ug/mL): 3.73
- NF-kB SEAP reporter activity (RAW-Dual [3]; [6]): 1.84
- NF-kB SEAP reporter activity (RAW-Dual [3]; [7]): 1.74
- NF-kB SEAP reporter activity (RAW-Dual [3]; [8]): 3

Compound: O=C1CCC(N2C(=O)c3ccccc3C2=O)C(=O)N1 (configuration not stated) (library stock concentration (final ~1000-fold dilution): 10 mM)
- NF-kB SEAP reporter activity (RAW-Dual [2]; agonist: LPS (TLR4) 0.1 ug/mL): 1.22
- NF-kB SEAP reporter activity (RAW-Dual [2]; [6]): 1.01
- NF-kB SEAP reporter activity (RAW-Dual [2]; [7]): 0.95
- NF-kB SEAP reporter activity (RAW-Dual [2]; [8]): 1.17

Compound: Cc1sc2c(c1C)C(c1ccc(Cl)cc1)=N[C@@H](CC(=O)NCCCCCCCCNC(=O)COc1cccc3c1C(=O)N(C1CCC(=O)NC1=O)C3=O)c1nnc(C)n1-2 (some centres not stated)
- NF-kB SEAP reporter activity (RAW-Dual [1]; [9]): 1.73
- NF-kB SEAP reporter activity (RAW-Dual [1]; [10]): 2.44

Compound: O=C1CCC(N2C(=O)c3ccccc3C2=O)C(=O)N1 (configuration not stated)
- NF-kB SEAP reporter activity (RAW-Dual [1]; [4]): 0.926
- NF-kB SEAP reporter activity (RAW-Dual [1]; [5]): 0.792

Compound: Cc1sc2c(c1C)C(c1ccc(Cl)cc1)=NC(CC(=O)NCCCCNC(=O)COc1cccc3c1C(=O)N(C1CCC(=O)NC1=O)C3=O)c1nnc(C)n1-2 (configuration not stated)
- NF-kB SEAP reporter activity (RAW-Dual [1]; [9]): 1.89
- NF-kB SEAP reporter activity (RAW-Dual [1]; [10]): 2.59

Compound: C/C=C1/C2C=C(C)CC1(N)c1ccc(=O)[nH]c1C2 (configuration not stated)
- NF-kB SEAP reporter activity (RAW-Dual [1]; library stock concentration (final ~1000-fold dilution): 2 mM, cytotoxicity flag (confluency mask): not cytotoxic, agonist: Imiquimod (TLR7) […]): 0.822
- NF-kB SEAP reporter activity (RAW-Dual [1]; library stock concentration (final ~1000-fold dilution): 2 mM, cytotoxicity flag (confluency mask): not cytotoxic, agonist: MPLA (TLR4) […]): 1.1

Compound: C/C=C1/C2C=C(C)CC1(N)c1ccc(=O)[nH]c1C2 (configuration not stated) (library stock concentration (final ~1000-fold dilution): 2 mM)
- NF-kB SEAP reporter activity (RAW-Dual [2]; agonist: LPS (TLR4) 0.1 ug/mL): 1.33
- NF-kB SEAP reporter activity (RAW-Dual [2]; [6]): 1.01
- NF-kB SEAP reporter activity (RAW-Dual [2]; [7]): 1.14
- NF-kB SEAP reporter activity (RAW-Dual [2]; [8]): 1.01
